Test results published in PubChem BioAssay.
Measured potencies and affinities stand elsewhere. Activity calls are given as the source filed them. Unless noted, no rule for the calls is given here.

Biological target: Calcium-dependent protein kinase 1 (Plasmodium falciparum (isolate 3D7)) (UniProt P62344)
Test: PfCDPK1 kinase inhibitors, biochemical, TCAMS library (AID 1159585; cut-off not given, nearly all actives have IC50 up to about 0.98 µM;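 also: inhibitors leave more ATP so luminescence rises with inhibition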)
Conditions: recombinant PfCDPK1, Kinase-Glo ATP depletion luminescence

Chain of Calcium-dependent protein kinase 1 (Plasmodium falciparum (isolate 3D7)) (P62344 whole entry, looked up): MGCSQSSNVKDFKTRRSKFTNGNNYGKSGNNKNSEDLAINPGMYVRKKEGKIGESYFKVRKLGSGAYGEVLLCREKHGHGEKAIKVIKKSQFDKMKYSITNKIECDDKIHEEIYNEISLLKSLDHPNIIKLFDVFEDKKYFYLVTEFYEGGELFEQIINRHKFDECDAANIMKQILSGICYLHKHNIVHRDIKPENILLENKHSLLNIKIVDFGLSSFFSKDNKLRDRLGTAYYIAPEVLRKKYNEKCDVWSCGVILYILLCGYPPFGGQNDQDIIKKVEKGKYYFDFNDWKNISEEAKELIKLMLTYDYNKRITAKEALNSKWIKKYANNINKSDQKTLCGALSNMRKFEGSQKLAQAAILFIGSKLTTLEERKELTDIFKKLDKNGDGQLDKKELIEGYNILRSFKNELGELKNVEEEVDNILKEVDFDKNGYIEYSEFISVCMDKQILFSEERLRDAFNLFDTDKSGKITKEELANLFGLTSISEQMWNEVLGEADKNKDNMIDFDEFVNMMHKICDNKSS

outcome, inactive:
CN1CCN(Cc2ccc(-c3cccc(-c4nc5ccccc5[nH]4)c3)cc2)CC1
CNCCCNCc1ccc(-c2ccc(F)c(Cl)c2)o1
Cc1ccc2nc(-c3cc(-c4ccc(OCc5ccccc5)cc4)cnc3N)[nH]c2c1
O=C(Nc1ccc(OC2CCN(Cc3ccccc3)C2)c(Cl)c1)c1ccc(F)cc1 (stereo not given)
Nc1nc2c(c(=O)[nH]1)CN(S(=O)(=O)c1ccc(C(=O)N[C@@H](CCC(=O)O)C(=O)O)cc1)CC2
CCc1cn2c3c(cc(C(=O)N[C@@H](Cc4ccccc4)[C@H](O)CNCC(C)C)cc13)N(C)S(=O)(=O)CC2
CCN1CCC(N2CCC(C(=O)Nc3cccc(-c4cccc(Cl)c4)c3)CC2)CC1
O=C(Nc1cccc(-c2ccc(-c3nc4ccccc4[nH]3)cc2)c1)c1cnn2cccnc12
COc1ccc2nc3cc(Cl)ccc3c(NCCCCN)c2c1
COc1ccc(CNc2nc(NCCc3ccccc3)c3cc(OC)c(OC)cc3n2)cc1OC
Cc1ccc(F)c(C(=O)Nc2cccc(-c3nn4ccccc4c3-c3ccnc(Nc4cccc(F)c4)n3)c2)c1F
CN(C)CCNC(=O)N1CCCN(c2ncnc3cc(-c4ccc(Cl)cc4)sc23)CC1
CCCC(C)Nc1nc(C)cc(N[C@@H](Cc2ccccc2)C(=O)NCCOc2ccccc2)n1 (stereo not given in full)
CCCc1cn2c3c(cc(C(=O)N[C@@H](Cc4ccccc4)[C@H](O)CNC4CCCCC4)cc13)N(C)S(=O)(=O)CC2
CC(CCCCCC(=O)Nc1ccc(CC(C)NCCc2cccc(Cl)c2)cc1)NCCc1cccc(Cl)c1 (stereo not given)
COc1cc(CNC2Cc3ccccc3C2)ccc1Oc1ccc2nc[nH]c2c1
CCCCCCNc1cc(C)nc(/N=C(\N)Nc2cccc(C(F)(F)F)c2)n1
Cc1ccc(-c2nc(Nc3ccncc3)c3ccccc3n2)s1
CC(C)CCN1CCCN(Cc2cccc(C(=O)Nc3ccc(C(C)(C)C)cc3)c2)CC1
O=C(Nc1ccc(-c2ccccc2)cc1)Nc1cccc(Cn2ncc(N3CCCNCC3)c(Cl)c2=O)c1
CN(C)c1ccc(-c2csc(C(=O)NCC3CCN(Cc4ccc(C(C)(C)C)cc4)C3)c2)cc1 (stereo not given)
CCCCCCN1CCC(NCc2cccc(C#N)c2)CC1
CC(NC(=O)c1ccc(O)c(-c2ccc(Cl)c(Cl)c2)c1)C(=O)NCCN1CCOCC1 (stereo not given)
O=C(Nc1cc(F)cc(F)c1)N1CCOC(CCN2CCC3(CCc4ccccc43)CC2)(c2ccc(Cl)c(Cl)c2)C1 (stereo not given)
O=C(Nc1ccc(OC2CCN(Cc3ccc(F)cc3)CC2)c(Cl)c1)c1ccccc1
O=C(NCCCCN1CCC(c2ccc3c(c2OCCO)CCCC3)CC1)c1ccc(-c2ccc(C(F)(F)F)cc2)cc1
O=C(Nc1ccccc1)N(Cc1cccc(-c2ccc(CNCCc3ccccc3)cc2)c1)C1CCN(Cc2ccccc2)CC1
O=C(/C=C/c1cccc(Cl)c1)N1CCC(C(O)CN2CCC3(CC2)CN(C(=O)/C=C/c2cccc(Cl)c2)c2ccccc23)CC1 (stereo not given)
COc1ccc(Cc2nc(N=C(N)Nc3ccccc3)ccc2OC)cc1
Cc1cc(Cl)ccc1NC(=O)NCCCCCN1CCC(c2c[nH]c3ccccc23)CC1
O=C(C=Cc1ccc(F)cc1)N1CCN(S(=O)(=O)c2ccc(Cl)cc2)CC1
N#Cc1ccc2c(c1)CCN(CCC1CCC(NC(=O)Nc3ccnc4ccccc34)CC1)C2 (stereo not given)
Nc1ncc(-c2ccsc2)c2ccc(-c3ccc4cn[nH]c4c3)cc12
O=c1cc(NC[C@H]2CCC[C@@H]2NCc2cc(Br)cc(Br)c2)[nH]c2ccccc12
COc1ccc(NC(=O)Nc2cccc(-c3cccc(-c4nc5ccc(F)cc5[nH]4)c3)c2)cc1
OC(CNc1ccnc(Nc2ccccc2)n1)c1cccc(C(F)(F)F)c1 (stereo not given)
COc1ccc(CNC2CCCC2)cc1-c1ccc(S(=O)(=O)NCCN2CCCC2)s1
Cc1cccc2[nH]c(-c3ccc(-c4ccc(NC(=O)Nc5cccc(C#N)c5)cc4)cc3)nc12
CC(C)(C)N1CCC(N(Cc2ccc(-c3ccc(C(F)(F)F)cc3)cc2)C(=O)Cn2c(CCc3cccc(F)c3F)nc(=O)c3cccnc32)CC1
CCc1c(CCNCCc2cccc(CCNCCc3ccc(OC)c(OC)c3CC)c2)ccc(OC)c1OC

Biological target: Plasmodium falciparum protein kinase 6 (PK6, PF3D7_1337100) (UniProt Q8IDW1)
Sequence (Q8IDW1 1-305): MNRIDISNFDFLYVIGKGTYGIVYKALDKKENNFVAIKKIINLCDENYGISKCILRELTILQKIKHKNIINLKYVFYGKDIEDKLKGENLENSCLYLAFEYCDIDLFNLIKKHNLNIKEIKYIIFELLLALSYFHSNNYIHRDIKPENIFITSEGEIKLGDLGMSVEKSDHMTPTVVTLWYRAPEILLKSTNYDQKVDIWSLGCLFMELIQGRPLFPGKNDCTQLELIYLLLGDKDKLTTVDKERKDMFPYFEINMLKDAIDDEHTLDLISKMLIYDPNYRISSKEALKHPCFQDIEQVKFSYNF
Test: PfPK6 kinase inhibitors, biochemical, TCAMS library (AID 1159586)
Conditions: recombinant PfPK6, Kinase-Glo ATP depletion luminescence

outcome, inactive:
CN1CCN(Cc2ccc(-c3cccc(-c4nc5ccccc5[nH]4)c3)cc2)CC1
CNCCCNCc1ccc(-c2ccc(F)c(Cl)c2)o1
Cc1ccc2nc(-c3cc(-c4ccc(OCc5ccccc5)cc4)cnc3N)[nH]c2c1
O=C(Nc1ccc(OC2CCN(Cc3ccccc3)C2)c(Cl)c1)c1ccc(F)cc1 (stereo not given)
Nc1nc2c(c(=O)[nH]1)CN(S(=O)(=O)c1ccc(C(=O)N[C@@H](CCC(=O)O)C(=O)O)cc1)CC2
CCc1cn2c3c(cc(C(=O)N[C@@H](Cc4ccccc4)[C@H](O)CNCC(C)C)cc13)N(C)S(=O)(=O)CC2
CCN1CCC(N2CCC(C(=O)Nc3cccc(-c4cccc(Cl)c4)c3)CC2)CC1
O=C(Nc1cccc(-c2ccc(-c3nc4ccccc4[nH]3)cc2)c1)c1cnn2cccnc12
COc1ccc2nc3cc(Cl)ccc3c(NCCCCN)c2c1
COc1ccc(CNc2nc(NCCc3ccccc3)c3cc(OC)c(OC)cc3n2)cc1OC
Cc1ccc(F)c(C(=O)Nc2cccc(-c3nn4ccccc4c3-c3ccnc(Nc4cccc(F)c4)n3)c2)c1F
CN(C)CCNC(=O)N1CCCN(c2ncnc3cc(-c4ccc(Cl)cc4)sc23)CC1
CCCC(C)Nc1nc(C)cc(N[C@@H](Cc2ccccc2)C(=O)NCCOc2ccccc2)n1 (stereo not given in full)
CCCc1cn2c3c(cc(C(=O)N[C@@H](Cc4ccccc4)[C@H](O)CNC4CCCCC4)cc13)N(C)S(=O)(=O)CC2
CC(CCCCCC(=O)Nc1ccc(CC(C)NCCc2cccc(Cl)c2)cc1)NCCc1cccc(Cl)c1 (stereo not given)
COc1cc(CNC2Cc3ccccc3C2)ccc1Oc1ccc2nc[nH]c2c1
CCCCCCNc1cc(C)nc(/N=C(\N)Nc2cccc(C(F)(F)F)c2)n1
Cc1ccc(-c2nc(Nc3ccncc3)c3ccccc3n2)s1
CC(C)CCN1CCCN(Cc2cccc(C(=O)Nc3ccc(C(C)(C)C)cc3)c2)CC1
O=C(Nc1ccc(-c2ccccc2)cc1)Nc1cccc(Cn2ncc(N3CCCNCC3)c(Cl)c2=O)c1
CN(C)c1ccc(-c2csc(C(=O)NCC3CCN(Cc4ccc(C(C)(C)C)cc4)C3)c2)cc1 (stereo not given)
CCCCCCN1CCC(NCc2cccc(C#N)c2)CC1
CC(NC(=O)c1ccc(O)c(-c2ccc(Cl)c(Cl)c2)c1)C(=O)NCCN1CCOCC1 (stereo not given)
O=C(Nc1cc(F)cc(F)c1)N1CCOC(CCN2CCC3(CCc4ccccc43)CC2)(c2ccc(Cl)c(Cl)c2)C1 (stereo not given)
O=C(Nc1ccc(OC2CCN(Cc3ccc(F)cc3)CC2)c(Cl)c1)c1ccccc1
O=C(NCCCCN1CCC(c2ccc3c(c2OCCO)CCCC3)CC1)c1ccc(-c2ccc(C(F)(F)F)cc2)cc1
O=C(Nc1ccccc1)N(Cc1cccc(-c2ccc(CNCCc3ccccc3)cc2)c1)C1CCN(Cc2ccccc2)CC1
O=C(/C=C/c1cccc(Cl)c1)N1CCC(C(O)CN2CCC3(CC2)CN(C(=O)/C=C/c2cccc(Cl)c2)c2ccccc23)CC1 (stereo not given)
COc1ccc(Cc2nc(N=C(N)Nc3ccccc3)ccc2OC)cc1
Cc1cc(Cl)ccc1NC(=O)NCCCCCN1CCC(c2c[nH]c3ccccc23)CC1
O=C(C=Cc1ccc(F)cc1)N1CCN(S(=O)(=O)c2ccc(Cl)cc2)CC1
N#Cc1ccc2c(c1)CCN(CCC1CCC(NC(=O)Nc3ccnc4ccccc34)CC1)C2 (stereo not given)
Nc1ncc(-c2ccsc2)c2ccc(-c3ccc4cn[nH]c4c3)cc12
O=c1cc(NC[C@H]2CCC[C@@H]2NCc2cc(Br)cc(Br)c2)[nH]c2ccccc12
COc1ccc(NC(=O)Nc2cccc(-c3cccc(-c4nc5ccc(F)cc5[nH]4)c3)c2)cc1
OC(CNc1ccnc(Nc2ccccc2)n1)c1cccc(C(F)(F)F)c1 (stereo not given)
COc1ccc(CNC2CCCC2)cc1-c1ccc(S(=O)(=O)NCCN2CCCC2)s1
Cc1cccc2[nH]c(-c3ccc(-c4ccc(NC(=O)Nc5cccc(C#N)c5)cc4)cc3)nc12
CC(C)(C)N1CCC(N(Cc2ccc(-c3ccc(C(F)(F)F)cc3)cc2)C(=O)Cn2c(CCc3cccc(F)c3F)nc(=O)c3cccnc32)CC1
CCc1c(CCNCCc2cccc(CCNCCc3ccc(OC)c(OC)c3CC)c2)ccc(OC)c1OC
